# Measurements reported in ChEMBL document CHEMBL1961873, “Compounds: GSK PKIS; Assays: Nanosyn kinase panel” (2012).
# Experiments:
# [1] = molecular target: Rho-associated protein kinase 1 (Homo sapiens) (UniProt Q13464); conditions: at 1 µM;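 also: reported values are mean percent inhibition of ROCK1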
# [2] = molecular target: Rho-associated protein kinase 2 (Homo sapiens) (UniProt O75116); conditions: at 0.1 µM
# [3] = molecular target: Rho-associated protein kinase 2 (Homo sapiens) (UniProt O75116); conditions: at 1 µM
# [4] = molecular target: Ribosomal protein S6 kinase alpha-1 (Homo sapiens) (UniProt Q15418); conditions: at 0.1 µM
# [5] = molecular target: Ribosomal protein S6 kinase alpha-1 (Homo sapiens) (UniProt Q15418); conditions: at 1 µM
# [6] = molecular target: Ribosomal protein S6 kinase alpha-3 (Homo sapiens) (UniProt P51812); conditions: at 0.1 µM
# [7] = molecular target: Ribosomal protein S6 kinase alpha-3 (Homo sapiens) (UniProt P51812); conditions: at 1 µM
# [8] = molecular target: Ribosomal protein S6 kinase alpha-2 (Homo sapiens) (UniProt Q15349); conditions: at 0.1 µM
# [9] = molecular target: Ribosomal protein S6 kinase alpha-2 (Homo sapiens) (UniProt Q15349); conditions: at 1 µM
# [10] = molecular target: Ribosomal protein S6 kinase alpha-6 (Homo sapiens) (UniProt Q9UK32); conditions: at 0.1 µM
# [11] = molecular target: Ribosomal protein S6 kinase alpha-6 (Homo sapiens) (UniProt Q9UK32); conditions: at 1 µM
# [12] = molecular target: T1, Serine/threonine-protein kinase Sgk1 (Homo sapiens) (UniProt O00141); conditions: at 0.1 µM
# T1 sequence (whole entry): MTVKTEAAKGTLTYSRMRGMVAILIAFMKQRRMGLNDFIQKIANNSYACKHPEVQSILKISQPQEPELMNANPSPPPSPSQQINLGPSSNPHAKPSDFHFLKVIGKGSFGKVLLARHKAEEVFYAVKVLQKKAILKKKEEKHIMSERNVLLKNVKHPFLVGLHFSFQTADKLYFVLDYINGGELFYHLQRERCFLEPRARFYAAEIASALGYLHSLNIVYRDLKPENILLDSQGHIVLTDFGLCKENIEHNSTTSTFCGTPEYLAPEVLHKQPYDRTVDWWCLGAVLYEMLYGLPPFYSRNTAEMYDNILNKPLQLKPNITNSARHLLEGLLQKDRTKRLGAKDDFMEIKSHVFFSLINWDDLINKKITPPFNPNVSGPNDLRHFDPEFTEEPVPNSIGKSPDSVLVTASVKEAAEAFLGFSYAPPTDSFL
# [13] = molecular target: T1, Serine/threonine-protein kinase Sgk1 (Homo sapiens); conditions: at 1 µM
# [14] = molecular target: T2, Serine/threonine-protein kinase Sgk2 (Homo sapiens) (UniProt Q9HBY8); conditions: at 0.1 µM
# T2 sequence (whole entry): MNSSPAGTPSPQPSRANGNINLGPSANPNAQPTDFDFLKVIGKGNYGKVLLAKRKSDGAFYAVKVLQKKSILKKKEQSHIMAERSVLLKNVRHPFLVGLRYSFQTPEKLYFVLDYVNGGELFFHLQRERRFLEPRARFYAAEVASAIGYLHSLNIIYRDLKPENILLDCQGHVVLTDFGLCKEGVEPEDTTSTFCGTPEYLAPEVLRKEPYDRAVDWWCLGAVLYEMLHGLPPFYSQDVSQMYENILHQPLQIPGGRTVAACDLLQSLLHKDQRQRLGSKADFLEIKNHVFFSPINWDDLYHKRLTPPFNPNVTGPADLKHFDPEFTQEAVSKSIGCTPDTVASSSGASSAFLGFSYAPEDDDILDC
# [15] = molecular target: T2, Serine/threonine-protein kinase Sgk2 (Homo sapiens); conditions: at 1 µM
# [16] = molecular target: T3, Serine/threonine-protein kinase Sgk3 (Homo sapiens) (UniProt Q96BR1); conditions: at 0.1 µM
# T3 sequence (whole entry): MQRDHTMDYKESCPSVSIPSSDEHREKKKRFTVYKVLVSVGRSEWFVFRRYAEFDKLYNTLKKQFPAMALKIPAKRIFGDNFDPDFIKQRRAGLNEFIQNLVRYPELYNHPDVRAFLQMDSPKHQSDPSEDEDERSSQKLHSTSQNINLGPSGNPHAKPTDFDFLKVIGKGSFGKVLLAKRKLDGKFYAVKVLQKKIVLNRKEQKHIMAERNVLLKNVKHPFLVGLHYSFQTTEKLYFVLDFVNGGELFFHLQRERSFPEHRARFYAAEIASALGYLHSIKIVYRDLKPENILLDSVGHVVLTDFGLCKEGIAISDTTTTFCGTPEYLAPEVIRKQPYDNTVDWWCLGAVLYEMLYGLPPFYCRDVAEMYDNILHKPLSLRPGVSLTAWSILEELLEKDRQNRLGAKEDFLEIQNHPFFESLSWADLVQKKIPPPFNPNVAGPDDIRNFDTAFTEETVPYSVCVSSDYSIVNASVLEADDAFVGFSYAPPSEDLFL
# [17] = molecular target: T3, Serine/threonine-protein kinase Sgk3 (Homo sapiens); conditions: at 1 µM
# [18] = molecular target: 5'-AMP-activated protein kinase catalytic subunit alpha-1 (Homo sapiens) (UniProt Q13131); conditions: at 0.1 µM
# [19] = molecular target: 5'-AMP-activated protein kinase catalytic subunit alpha-1 (Homo sapiens) (UniProt Q13131); conditions: at 1 µM
# [20] = molecular target: 5'-AMP-activated protein kinase catalytic subunit alpha-2 (Homo sapiens) (UniProt P54646); conditions: at 0.1 µM;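 also: mean inhibition measured on the AMPK complex of alpha2, beta1 and gamma1 subunits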
# Chain of Rho-associated protein kinase 2 (Homo sapiens) (O75116 whole entry, looked up): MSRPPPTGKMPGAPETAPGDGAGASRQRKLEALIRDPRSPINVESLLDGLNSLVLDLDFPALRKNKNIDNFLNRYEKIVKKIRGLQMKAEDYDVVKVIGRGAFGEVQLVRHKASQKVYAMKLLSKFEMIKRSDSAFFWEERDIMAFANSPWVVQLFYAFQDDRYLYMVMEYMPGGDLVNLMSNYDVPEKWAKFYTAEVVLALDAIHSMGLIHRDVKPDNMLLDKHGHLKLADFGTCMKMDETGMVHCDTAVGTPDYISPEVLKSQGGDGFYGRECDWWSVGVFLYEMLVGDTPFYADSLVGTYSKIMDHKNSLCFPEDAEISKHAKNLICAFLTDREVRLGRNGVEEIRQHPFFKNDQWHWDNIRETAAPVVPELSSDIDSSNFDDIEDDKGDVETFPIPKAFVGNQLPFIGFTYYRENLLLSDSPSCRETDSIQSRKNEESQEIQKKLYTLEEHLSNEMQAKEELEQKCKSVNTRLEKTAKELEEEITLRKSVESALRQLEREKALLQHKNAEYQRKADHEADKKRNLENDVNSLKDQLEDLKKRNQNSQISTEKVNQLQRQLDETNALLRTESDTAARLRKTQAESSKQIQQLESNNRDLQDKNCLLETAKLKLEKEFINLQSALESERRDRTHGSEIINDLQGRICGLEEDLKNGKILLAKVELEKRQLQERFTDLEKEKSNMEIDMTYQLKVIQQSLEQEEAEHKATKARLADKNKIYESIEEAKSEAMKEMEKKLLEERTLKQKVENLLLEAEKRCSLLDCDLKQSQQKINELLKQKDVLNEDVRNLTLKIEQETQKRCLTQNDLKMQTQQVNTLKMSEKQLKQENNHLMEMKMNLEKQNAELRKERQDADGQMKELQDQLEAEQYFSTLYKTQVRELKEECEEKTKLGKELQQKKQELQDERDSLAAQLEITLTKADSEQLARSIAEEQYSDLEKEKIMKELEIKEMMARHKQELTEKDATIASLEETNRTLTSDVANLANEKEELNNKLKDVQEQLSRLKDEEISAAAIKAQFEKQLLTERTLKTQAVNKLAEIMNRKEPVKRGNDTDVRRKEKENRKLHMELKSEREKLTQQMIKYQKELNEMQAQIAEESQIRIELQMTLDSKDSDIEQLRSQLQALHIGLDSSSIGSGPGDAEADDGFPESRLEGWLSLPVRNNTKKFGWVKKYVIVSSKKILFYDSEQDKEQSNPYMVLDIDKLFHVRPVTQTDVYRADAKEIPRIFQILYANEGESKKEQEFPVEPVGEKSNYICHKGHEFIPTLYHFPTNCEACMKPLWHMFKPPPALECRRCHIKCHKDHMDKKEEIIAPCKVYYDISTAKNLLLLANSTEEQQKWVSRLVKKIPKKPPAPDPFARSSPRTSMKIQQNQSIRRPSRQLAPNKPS
# Chain of Ribosomal protein S6 kinase alpha-2 (Homo sapiens) (Q15349 whole entry): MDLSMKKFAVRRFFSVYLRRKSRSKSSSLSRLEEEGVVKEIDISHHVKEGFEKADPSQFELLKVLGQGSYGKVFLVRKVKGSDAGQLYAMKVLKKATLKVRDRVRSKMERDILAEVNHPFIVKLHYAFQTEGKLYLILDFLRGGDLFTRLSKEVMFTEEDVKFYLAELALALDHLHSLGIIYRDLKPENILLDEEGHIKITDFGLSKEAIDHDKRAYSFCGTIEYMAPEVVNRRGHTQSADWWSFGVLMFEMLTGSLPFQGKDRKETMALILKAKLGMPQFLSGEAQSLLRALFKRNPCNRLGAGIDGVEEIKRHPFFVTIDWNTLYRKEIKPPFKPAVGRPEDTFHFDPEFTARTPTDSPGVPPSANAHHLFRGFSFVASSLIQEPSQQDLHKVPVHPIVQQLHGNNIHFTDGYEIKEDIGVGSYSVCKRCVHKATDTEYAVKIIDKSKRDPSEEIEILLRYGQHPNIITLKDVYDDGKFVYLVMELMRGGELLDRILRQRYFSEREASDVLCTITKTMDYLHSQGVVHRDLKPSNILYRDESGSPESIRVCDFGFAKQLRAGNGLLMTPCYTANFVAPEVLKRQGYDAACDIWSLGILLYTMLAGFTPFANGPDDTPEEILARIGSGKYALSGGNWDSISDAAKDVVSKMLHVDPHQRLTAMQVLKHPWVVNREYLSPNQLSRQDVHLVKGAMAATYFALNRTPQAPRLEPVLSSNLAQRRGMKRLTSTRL
# Chain of Ribosomal protein S6 kinase alpha-6 (Homo sapiens) (Q9UK32 whole entry): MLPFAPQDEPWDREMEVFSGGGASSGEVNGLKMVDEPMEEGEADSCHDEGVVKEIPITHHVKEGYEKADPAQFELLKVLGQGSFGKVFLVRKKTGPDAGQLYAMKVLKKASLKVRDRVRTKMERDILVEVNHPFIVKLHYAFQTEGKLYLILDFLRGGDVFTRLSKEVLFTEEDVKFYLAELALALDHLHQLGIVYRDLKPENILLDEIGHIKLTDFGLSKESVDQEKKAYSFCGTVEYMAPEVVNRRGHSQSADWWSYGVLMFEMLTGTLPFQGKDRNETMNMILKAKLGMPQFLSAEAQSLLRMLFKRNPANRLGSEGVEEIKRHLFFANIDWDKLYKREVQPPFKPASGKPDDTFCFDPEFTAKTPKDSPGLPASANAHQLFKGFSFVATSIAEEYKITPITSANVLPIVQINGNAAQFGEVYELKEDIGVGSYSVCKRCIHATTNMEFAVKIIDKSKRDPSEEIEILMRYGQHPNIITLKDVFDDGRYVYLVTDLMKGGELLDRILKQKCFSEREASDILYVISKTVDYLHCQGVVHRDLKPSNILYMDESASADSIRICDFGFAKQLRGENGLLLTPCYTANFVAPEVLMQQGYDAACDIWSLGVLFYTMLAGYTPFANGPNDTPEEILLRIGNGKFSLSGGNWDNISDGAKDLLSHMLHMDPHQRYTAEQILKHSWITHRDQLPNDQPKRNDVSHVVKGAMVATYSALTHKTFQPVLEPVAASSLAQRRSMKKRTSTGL
# Chain of 5'-AMP-activated protein kinase catalytic subunit alpha-1 (Homo sapiens) (Q13131 whole entry, looked up): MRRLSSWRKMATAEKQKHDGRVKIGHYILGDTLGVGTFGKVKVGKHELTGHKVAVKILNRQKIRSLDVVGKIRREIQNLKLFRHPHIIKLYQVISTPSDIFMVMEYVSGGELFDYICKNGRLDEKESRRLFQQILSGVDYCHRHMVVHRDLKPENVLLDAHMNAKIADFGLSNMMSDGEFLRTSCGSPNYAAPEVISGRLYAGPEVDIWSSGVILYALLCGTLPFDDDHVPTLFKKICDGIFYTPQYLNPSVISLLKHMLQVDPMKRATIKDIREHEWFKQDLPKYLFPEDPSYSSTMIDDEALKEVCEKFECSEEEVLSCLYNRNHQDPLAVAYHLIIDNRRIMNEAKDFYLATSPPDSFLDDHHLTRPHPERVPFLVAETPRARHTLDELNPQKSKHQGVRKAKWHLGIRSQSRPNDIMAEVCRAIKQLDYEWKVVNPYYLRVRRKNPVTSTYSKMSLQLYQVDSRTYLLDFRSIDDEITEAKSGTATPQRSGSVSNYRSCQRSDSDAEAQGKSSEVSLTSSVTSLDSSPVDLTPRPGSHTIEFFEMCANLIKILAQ
# Chain of Ribosomal protein S6 kinase alpha-1 (Homo sapiens) (Q15418 whole entry): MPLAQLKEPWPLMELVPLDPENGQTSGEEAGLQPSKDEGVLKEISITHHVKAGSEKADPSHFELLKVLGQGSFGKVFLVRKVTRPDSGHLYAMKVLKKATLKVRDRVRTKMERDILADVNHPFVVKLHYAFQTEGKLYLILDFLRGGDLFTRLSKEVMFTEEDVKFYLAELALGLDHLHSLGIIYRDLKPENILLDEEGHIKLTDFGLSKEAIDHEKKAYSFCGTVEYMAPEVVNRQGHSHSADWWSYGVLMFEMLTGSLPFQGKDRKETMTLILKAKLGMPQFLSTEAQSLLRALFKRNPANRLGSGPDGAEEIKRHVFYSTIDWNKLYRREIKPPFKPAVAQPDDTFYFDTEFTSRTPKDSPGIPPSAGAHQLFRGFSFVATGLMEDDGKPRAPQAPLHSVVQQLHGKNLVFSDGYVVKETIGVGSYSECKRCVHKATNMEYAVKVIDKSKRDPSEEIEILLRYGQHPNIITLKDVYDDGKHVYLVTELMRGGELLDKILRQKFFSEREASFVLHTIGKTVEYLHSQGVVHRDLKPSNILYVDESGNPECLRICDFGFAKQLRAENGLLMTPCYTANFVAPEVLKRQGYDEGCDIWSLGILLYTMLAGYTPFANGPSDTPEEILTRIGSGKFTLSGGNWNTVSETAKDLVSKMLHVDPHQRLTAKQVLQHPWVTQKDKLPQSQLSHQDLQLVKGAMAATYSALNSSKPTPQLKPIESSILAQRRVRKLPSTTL
# Chain of Ribosomal protein S6 kinase alpha-3 (Homo sapiens) (P51812 whole entry): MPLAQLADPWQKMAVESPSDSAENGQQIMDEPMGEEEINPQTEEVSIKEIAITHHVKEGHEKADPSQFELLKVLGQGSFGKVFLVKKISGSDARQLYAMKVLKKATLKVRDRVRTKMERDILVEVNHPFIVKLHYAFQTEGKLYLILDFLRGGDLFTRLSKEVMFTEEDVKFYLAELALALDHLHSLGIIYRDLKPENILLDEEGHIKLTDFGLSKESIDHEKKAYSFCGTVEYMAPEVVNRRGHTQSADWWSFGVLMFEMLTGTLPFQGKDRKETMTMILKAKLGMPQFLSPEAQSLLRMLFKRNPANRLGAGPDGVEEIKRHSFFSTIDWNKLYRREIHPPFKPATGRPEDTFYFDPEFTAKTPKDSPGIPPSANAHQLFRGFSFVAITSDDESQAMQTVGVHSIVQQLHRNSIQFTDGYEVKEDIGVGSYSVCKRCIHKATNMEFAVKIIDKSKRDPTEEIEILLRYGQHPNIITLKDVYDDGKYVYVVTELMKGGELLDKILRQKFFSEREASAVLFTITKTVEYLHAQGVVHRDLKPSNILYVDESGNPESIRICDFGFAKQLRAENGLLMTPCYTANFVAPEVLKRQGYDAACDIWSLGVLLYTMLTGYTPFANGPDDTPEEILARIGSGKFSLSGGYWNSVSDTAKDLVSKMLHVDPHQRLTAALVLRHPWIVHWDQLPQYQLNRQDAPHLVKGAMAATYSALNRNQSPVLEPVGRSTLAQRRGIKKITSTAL
Compound,inhibition [1] [%],inhibition [2] [%],inhibition [3] [%],inhibition [4] [%],inhibition [5] [%],inhibition [6] [%],inhibition [7] [%],inhibition [8] [%],inhibition [9] [%],inhibition [10] [%],inhibition [11] [%],inhibition [12] [%],inhibition [13] [%],inhibition [14] [%],inhibition [15] [%],inhibition [16] [%],inhibition [17] [%],inhibition [18] [%],inhibition [19] [%],inhibition [20] [%]
C[C@@H](Oc1cc(-n2cnc3ccc(OC[C@@H](O)CO)cc32)sc1C(N)=O)c1ccccc1Cl,1.42,-0.36,0.84,0.36,3.32,1.35,5.89,-0.54,3.27,-0.4,12.7,1.2,0.68,1.68,2.9,-1.63,0.55,0.18,5.73,0.26
NC(=O)c1sc(-n2cnc3ccccc32)cc1OCc1ccccc1Br,3.15,2.13,3.77,1.32,3.02,1.56,2.97,3.5,4.96,2.09,5.17,2.26,2.46,4.32,4.07,1.99,2.42,2.42,4.09,7.19
Oc1cccc(-c2nc(-c3ccccc3)[nH]c2-c2ccncc2)c1,1.51,3.56,6.34,2.58,3.62,1.36,2.76,1.27,3.22,2.27,2.67,0.98,4.8,1.32,4.97,3.71,1.35,2.62,3.13,3.23
Cc1ccc2c(-c3ccnc(Nc4ccc5c(c4)OCCO5)n3)c(-c3ccc(C(F)(F)F)cc3)nn2n1,1.22,0.44,1.89,0.91,0.79,1.19,1.86,1.06,1.53,-0.18,0.44,0.85,1.65,-0.62,-1.7,0.16,-1.14,0.51,3.23,0.13
[O-][S+]1CCN(Cc2ccc(-c3ccc4ncnc(Nc5ccc(OCc6ccccc6)c(Cl)c5)c4c3)o2)CC1,1.73,0.05,0.91,-1.27,0.75,-1.03,0.82,-1.2,0.54,-1.76,-0.67,2.48,1.69,-2.36,1.12,0.45,1.38,0.09,1.19,2.56
CS(=O)(=O)CCNCc1nc(-c2ccc3ncnc(Nc4ccc(OCc5cccc(C(F)(F)F)c5)cc4)c3c2)cs1,-0.55,0.87,1.92,-1.01,0.29,1.21,1.84,1.45,2.09,0.32,0.37,-0.21,-1.85,3.52,2.19,1.04,1.17,1.78,2.03,3.05
CN1CCN(C(=O)c2ccc(NC(=O)Nc3ccc(N(C)c4ccnc(Nc5ccc(CS(C)(=O)=O)cc5)n4)cc3)cc2)CC1,18.7,11.3,52,0.85,2.5,0.47,2.98,2.14,4.07,2.06,5.11,0.94,3.35,1.96,7.04,2.75,1.79,2.09,5.52,3.27
Nc1ccc(C#Cc2cncnc2Nc2ccc(OCc3cccc(F)c3)c(Cl)c2)cc1,2.72,1.93,1.92,1.19,1.59,0.98,1.75,1.56,3.21,0.9,0.51,1.87,2.62,4.82,3.04,2.22,2.3,1.54,2.87,-0.27
CN(C)c1cc2c(Nc3ccc4c(cnn4Cc4ccccc4)c3)ncnc2cn1,2.38,2.57,3.89,0.98,3.04,1.41,2.13,1.63,3.42,0.97,1.71,1.94,2.27,0.16,-0.04,1.86,1.33,2.65,3.27,1.84
COc1cccc(-n2ncc3c(N/N=C/c4ccc(S(C)(=O)=O)cc4)ncnc32)c1,1.16,1.71,1.85,1.45,0.53,1.53,0.98,1.87,4.48,0.99,3.2,3.81,10.1,6.74,4.33,-0.55,2.6,1.41,2,3.56
ON=C1CCc2cc(-c3nc(C4CCNCC4)[nH]c3-c3ccncc3)ccc21,0.82,-1.08,-0.29,-1.46,-1.99,-1,-0.39,0.31,1.01,0.13,-0.49,0.64,0.87,-0.56,-1.29,-1.46,-0.07,-0.26,-1.59,-1.32
Cc1ccc(NC(=O)CC2CC2)cc1-c1ccc(C(=O)NCC2CC2)cc1,2.07,3.27,5.25,1.91,2.35,0.73,1.14,1.88,2.04,1.16,1,2.06,4.1,4.31,1.34,2.72,0.18,1.98,3.58,1
NS(=O)(=O)c1cccc(Nc2cc(-c3ccc(F)cc3)n[nH]2)c1,3.34,3.4,8.75,3.22,7.2,2.09,5.61,2.21,4.15,1.89,4.03,3.81,7.2,3.76,8.09,3.81,7.42,3.82,14.4,2.4
NS(=O)(=O)c1ccc(N/N=C2\C(=O)Nc3ccc(Cl)cc32)cc1,2.29,3.76,10.6,1.95,4.81,1.84,3.95,1.83,2.94,0.98,3.15,3.68,7.28,2.41,5.65,4.29,3.61,6.79,16.1,1.86
COc1cccc(-n2ncc3c(N/N=C/c4ccc(C)cc4)ncnc32)c1,4.15,3.08,5.34,2.5,6.59,0.75,5.14,3.75,4.8,0.68,3.14,0.12,3.62,1.23,2.8,3.8,2.61,1.9,6.98,7.16
Nc1nccc(C#Cc2cncnc2Nc2ccc(OCc3cccc(F)c3)c(Cl)c2)n1,3.74,2.53,4.22,1.3,2.85,0.4,0.81,2.21,2.85,0.59,1,2.17,2.96,1.54,3.69,2.12,3.95,3.13,5.37,1.22
N#Cc1c(NC(=O)c2ccccc2F)sc2c1CCCC2,0.92,-0.61,0.55,0.59,1.03,0.77,2.33,-0.49,0.67,-0.24,0.41,0.71,0.65,-4.27,-5.49,-2.68,-2.69,-0.84,0.73,1.26
COc1cccc(-n2nc(C)c3c(N/N=C(\C)c4ccncc4)ncnc32)c1,-1.87,-0.57,-1.33,-1.25,-0.11,0.34,1.55,1.45,0.23,-0.47,0.03,-0.15,0.8,1.28,5.85,0.38,0.52,-0.66,0.55,2.15
COC(=O)c1ccc2c(c1)C(=Cc1cc(Br)c(O)c(Br)c1)C(=O)N2,1.74,1.52,3.89,1.5,6.51,1.97,4.23,3.99,6.79,2.52,7.3,1.67,5.36,5.27,12.1,3.08,3.5,2.71,6.28,8.21
COC(=O)Nc1nc2cc(Oc3ccc(NC(=O)Nc4cccc(Br)c4)cc3)ccc2[nH]1,7.16,3.44,6.83,1.44,1.53,1.69,0.56,1.65,2.4,1.97,1.35,4.42,6.16,2.07,3.07,2.77,3.45,2.86,2.58,0.56
Cc1cc(Cl)cc2c1NC(=O)C2=NNc1ccc(S(N)(=O)=O)cc1,0.46,2.77,4.97,2.28,4.19,1.6,3.02,2.57,1.19,0.74,1.2,2.17,3.67,1.33,7.78,2.89,5.67,1.67,4.05,-0.13
CCOc1nccc2c1nc(-c1nonc1N)n2CC,10.8,4.9,23.1,5.34,30,3.74,17.1,5.7,27.9,1.8,4.02,4.63,8.95,4.13,12.7,6.9,15.9,3.1,7.14,2.19
